# According to PubChem BioAssay (NCATS):
# Records with an inconclusive call do not appear. Activity calls are given as the source filed them. Unless noted, calls come from the whole dose curve; as a rule, active = well fitted curve in the direction sought with a large enough effect; inconclusive = small, poorly fitted or top-dose-only effect, or another doubt; inactive = no such curve, though single readings can be large; an effect the other way counts as inactive or inconclusive.
# System: not listed separately
# Experiment: NCATS anti-infectives library activity on HEK293 viability as a counter-qHTS vs the C. elegans viability qHTS (AID 1745854);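 note: HEK293 cells exposed to compounds for 24 hr before the viability read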; note: potency is the fitted concentration of half-maximal effect; for activity change, negative = cytotoxicity: % is set by controls: 0 for no effect and ±100 for the full control effect
# Conditions: HEK293 viability counter-screen; series mostly up to 41.8 µM; activity change, negative = cytotoxicity: at the top concentration
# Method in brief: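 HEK293 cells (1,500/well) exposed 24 hr at 37C to 1:5 titrations, up to 41.7 uM final; counter-screen to a C. elegans viability qHTS. Viability by CellTiter-Glo luminescence after 10 min at room temperature; digitonin as control.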
Compound,"activity change, negative = cytotoxicity",Potency
COC(=O)N[C@H](C(=O)N1CCC[C@H]1c1ncc(-c2ccc3c(c2)O[C@@H](c2ccccc2)n2c-3cc3cc(-c4cnc([C@@H]5CCCN5C(=O)[C@@H](NC(=O)OC)C(C)C)[nH]4)ccc32)[nH]1)C(C)C,-18.6% (inactive),–
O=C(O)c1cc(O)c2c(c1)[C@H]([C@H]1c3cc(C(=O)O)cc(O)c3C(=O)c3c(O[C@@H]4OC(CO)C(O)C(O)C4O)cccc31)c1cccc(O[C@@H]3OC(CO)C(O)C(O)C3O)c1C2=O (stereo not given in full),-28.8% (inactive),–
O=C1CC(c2ccccc2)Oc2ccccc21 (stereo not given),7.9% (inactive),–
O=c1ccc2cc3ccoc3cc2o1,-4.46% (inactive),–
CC12CCC(CC1=O)C2(C)C (stereo not given),-11.4% (inactive),–
CC(C)CN(C[C@@H](OP(=O)(O)O)[C@H](Cc1ccccc1)NC(=O)O[C@@H]1CCOC1)S(=O)(=O)c1ccc(N)cc1,-9.05% (inactive),–
COC(=O)N[C@H](C(=O)N1CC2(CC2)C[C@H]1c1ncc(-c2ccc3c(c2)C(F)(F)c2cc(-c4ccc5nc([C@@H]6[C@H]7CC[C@H](C7)N6C(=O)[C@@H](NC(=O)OC)C(C)C)[nH]c5c4)ccc2-3)[nH]1)C(C)C,-0.198% (inactive),–
C=C[C@@H]1C[C@]1(NC(=O)[C@@H]1C[C@@H]2CN1C(=O)[C@H](C(C)(C)C)NC(=O)O[C@@H]1C[C@H]1CCCCCc1nc3ccc(OC)cc3nc1O2)C(=O)NS(=O)(=O)C1CC1,-1.22% (inactive),–
CCC(C)n1ncn(-c2ccc(N3CCN(c4ccc(OCC5COC(Cn6cncn6)(c6ccc(Cl)cc6Cl)O5)cc4)CC3)cc2)c1=O (stereo not given),2.31% (inactive),–
NC(=O)[C@@H]1CC[C@@H]2CN1C(=O)N2OS(=O)(=O)O,17.1% (inactive),–
COc1ccc2c(O[C@H]3CC4C(=O)N(C)CCCC/C=C\[C@@H]5C[C@@]5(C(=O)NS(=O)(=O)C5CC5)NC(=O)[C@@H]4C3)cc(-c3nc(C(C)C)cs3)nc2c1C (stereo not given in full),-4.83% (inactive),–
CC[C@@]1([C@@H]2O[C@@H]([C@H]3O[C@@](O)(CO)[C@H](C)C[C@@H]3C)C[C@@H]2C)CC[C@H]([C@]2(C)CCC3(C[C@H](O)[C@@H](C)[C@@H]([C@@H](C)[C@@H](OC)[C@H](C)C(=O)O)O3)O2)O1 (stereo not given in full),-29.3% [at 3.71 µM] (inactive),–
CCCCCCCCCCCCCCCCn1cc[n+](Cc2ccccc2)c1C,–,11.2 µM (active)
O=C(/C=C/c1ccc(O)c(O)c1)O[C@@H](C(=O)O)[C@@H](OC(=O)/C=C/c1ccc(O)c(O)c1)C(=O)O,-2.13% (inactive),–
CCCCCCCCOC(=O)c1cc(O)c(O)c(O)c1,-21.5% [at 83.3 µM] (inactive),–
O=C(O)CCCCCCCCC(=O)O,-14.2% (inactive),–
CC(C)CN(C[C@@H](O)[C@H](Cc1ccccc1)NC(=O)O[C@H]1CCOC1)S(=O)(=O)c1ccc(N)cc1,8.34% (inactive),–
O=C(Nc1ccccc1)c1ccccc1O,-2.39% (inactive),–
CCC(CC)[C@H](NC(C)=O)[C@@H]1[C@H](O)[C@@H](C(=O)O)C[C@H]1N=C(N)N,-6.87% [at 0.334 µM] (inactive),–
O=C1CCC[C@@H]2[C@@H]3CCC[N@+]4([O-])CCC[C@H](CN12)[C@H]34,-0.269% (inactive),–
C[Si](C)(C)O[Si](C)(C)O[Si](C)(C)C,-13.5% [at 83.3 µM] (inactive),–

# System: not listed separately
# Experiment: NCATS anti-infectives library activity on the primary C. elegans qHTS viability assay (AID 1745855; calls by dose curve; note: potency is the fitted concentration of half-maximal effect)
# Conditions: C. elegans worm area imaging, day 7; series mostly up to 41.8 µM; activity change, negative = inhibition: at the top concentration; outcome: at the top concentration
# Method in brief: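 Viability read-out is GFP fluorescence of PE254-GFP-FLuc C. elegans, measured by laser cytometry (488 nm) at day 0, 3 and 7. Ten L1 worms per well were incubated 7 days at 21 °C with compounds and bacterial capsules in S medium.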
Compound,Potency,outcome
Cc1cc(/C=C/C#N)cc(C)c1Nc1ccnc(Nc2ccc(C#N)cc2)n1,16.3 µM (active),–
COc1ccc(-c2oc3cc(OC)c(OC)c(O)c3c(=O)c2OC)cc1O,0.816 µM (active),–
CC(C)C[C@H](NC(=O)CNC(=O)c1cc(Cl)ccc1Cl)B1OC(=O)C(CC(=O)O)(CC(=O)O)O1,1.63 µM (active),–
CCCCN(Cc1ccc(C(=O)NO)cc1)C(=O)Nc1ccccc1,–,inactive

# Target: Glutathione peroxidase 1 (Homo sapiens) (UniProt P07203)
# Experiment: Primary qHTS Assay for Inhibitors of Recombinant Selenoprotein Glutathione Peroxidase 1 (GPX1) (AID 1845191); note: nearly all actives have a fitted effect of over 65% in size; for activity, negative = inhibition: % is set by controls: 0 for no effect and ±100 for the full control effect
# Conditions: recombinant GPX1, GR-coupled NADPH fluorescence, 15 min; series mostly up to 48.8 µM; activity, negative = inhibition: at the top concentration; outcome: at the top concentration
# Method in brief: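 10 nM GPX1 + cpd, 30 min RT; start w/ 1 mM GSH, 0.5 mM cumene hydroperoxide, 0.5 mM NADPH, 100 nM GR, 0.01% BSA; buffer 50 mM Tris-HCl pH 7.5, 2 mM EDTA, 150 mM NaCl; Fl 340/450, 0 & 15 min.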
# Chain of Glutathione peroxidase 1 (Homo sapiens) (P07203 whole entry, looked up): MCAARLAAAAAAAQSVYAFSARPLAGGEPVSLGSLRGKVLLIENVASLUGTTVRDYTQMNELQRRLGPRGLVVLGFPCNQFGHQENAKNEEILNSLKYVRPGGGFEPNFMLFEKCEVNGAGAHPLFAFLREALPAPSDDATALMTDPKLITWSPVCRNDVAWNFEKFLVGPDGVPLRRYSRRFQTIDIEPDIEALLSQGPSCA
Compound,outcome,Potency,"activity, negative = inhibition"
Cc1cc(/C=C/C#N)cc(C)c1Nc1ccnc(Nc2ccc(C#N)cc2)n1,inactive,–,–
COC(=O)N[C@H](C(=O)N1CC2(CC2)C[C@H]1c1ncc(-c2ccc3c(c2)C(F)(F)c2cc(-c4ccc5nc([C@@H]6[C@H]7CC[C@H](C7)N6C(=O)[C@@H](NC(=O)OC)C(C)C)[nH]c5c4)ccc2-3)[nH]1)C(C)C,–,inactive,–
CCC(C)n1ncn(-c2ccc(N3CCN(c4ccc(OCC5COC(Cn6cncn6)(c6ccc(Cl)cc6Cl)O5)cc4)CC3)cc2)c1=O (stereo not given),inactive [at 27.7 µM],–,–
NC(=O)[C@@H]1CC[C@@H]2CN1C(=O)N2OS(=O)(=O)O,–,–,-6.52% (inactive)
COc1ccc2c(O[C@H]3CC4C(=O)N(C)CCCC/C=C\[C@@H]5C[C@@]5(C(=O)NS(=O)(=O)C5CC5)NC(=O)[C@@H]4C3)cc(-c3nc(C(C)C)cs3)nc2c1C (stereo not given in full),–,–,-2.81% (inactive)
CC[C@@]1([C@@H]2O[C@@H]([C@H]3O[C@@](O)(CO)[C@H](C)C[C@@H]3C)C[C@@H]2C)CC[C@H]([C@]2(C)CCC3(C[C@H](O)[C@@H](C)[C@@H]([C@@H](C)[C@@H](OC)[C@H](C)C(=O)O)O3)O2)O1 (stereo not given in full),–,inactive,–
CC(C)CN(C[C@@H](O)[C@H](Cc1ccccc1)NC(=O)O[C@H]1CCOC1)S(=O)(=O)c1ccc(N)cc1,–,–,0.882% (inactive)
CC(C)C[C@H](NC(=O)CNC(=O)c1cc(Cl)ccc1Cl)B1OC(=O)C(CC(=O)O)(CC(=O)O)O1,inactive,–,–
O=C1CCC[C@@H]2[C@@H]3CCC[N@+]4([O-])CCC[C@H](CN12)[C@H]34,inactive,–,–
C[Si](C)(C)O[Si](C)(C)O[Si](C)(C)C,inactive [at 98.3 µM],–,–
